Screening data (PubChem BioAssay)
NS1 function inh: qHTS Assay for Inhibitors of Influenza NS1 Protein Function | Potency, µM (highest dose often 46.1 µM), inactives show at the highest dose activity, positive = more growth | AID 2326, 2010 | actives 0.4% (n = 270,000); calls by dose curve; note: actives are rising curves; nearly all actives have a fitted effect of over 50% in size
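Read-out: OD600 growth recovery of NS1-expressing budding yeast. Cells grown overnight at 30C in -URA glucose medium, washed, resuspended and diluted 1:100 in 2% galactose assay medium, pH 6.0. Same strain lacking NS1 served as positive control.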
Pf growth 48h: Primary qHTS for delayed death inhibitors of the malarial parasite plastid, 48 hour incubation; Potency, µM (highest dose often 28.7 µM), for the others: top-dose activity change, negative = inhibition, most hits filed as inhibitors; P. falciparum luciferase growth in erythrocytes, 48 h; actives 5.9% (n = 310,000); note: % is set by controls: 0 for no effect and ±100 for the full control effect
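Read-out is firefly luciferase luminescence from an integrated reporter in P. falciparum, so falling signal marks reduced parasite growth. Infected erythrocytes were at 2% hematocrit and 0.1% parasitemia (final) in Albumax-supplemented RPMI 1640.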
HCV inh: qHTS Assay for Inhibitors of Hepatitis C Virus (HCV). actives 3.4% (n = 340,000). Potency, µM (titrated, usually from 41.8 µM), for inactives: at the highest dose activity change, negative = inhibition, usual class: inhibitors. AID 651820, 2012. Huh7.5.1 HCVcc-Cre infection, luciferase reporter, 44 h; note: % is set by controls: 0 for no effect and ±100 for the full control effect
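Whole-lifecycle infectious HCVcc-Cre system; cells 1,000/well, compound then virus (~0.5 moi) added 4 h after plating, 44 h culture. Luciferase read 15 sec following 15 min substrate incubation, room temp.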
SARS PLP yeast: qHTS of Yeast-based Assay for SARS-CoV PLP | S. cerevisiae expressing SARS-CoV PLpro, growth rescue | actives 0.19% (n = 330,000) | Potency, µM (titrated, usually from 32.9 µM), for the others: top-dose activity, positive = growth rescue, hits mostly activators; calls by dose curve; note: 0% is about no effect; nearly all actives have a fitted effect of over 55% in size
AMA1-RON2 inh: qHTS for Inhibitors of AMA1-RON; Towards Development of Antimalarial Drug Lead: Primary Screen; Plasmodium falciparum AMA1 (3D7) - RON2 peptide interaction; AlphaScreen AMA1-biotinylated RON2 peptide binding; Potency, µM (titrated, usually from 58.2 µM), for inactives: top-dose activity change, negative = inhibition, hits mostly inhibitors; actives 0.2% (n = 360,000);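 note: 0% = vehicle wells and -100% = peptide control; nearly all actives have a fitted effect of over 45% in size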
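AMA1 (3D7) with his tag at 25 nM final met compounds first, then biotinylated RON2 peptide at 25 nM; detection used donor plus acceptor beads, 10 µg/mL apiece, read by AlphaScreen after 30 min at room temperature.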
Pf growth 96h: Primary qHTS for delayed death inhibitors of the malarial parasite plastid, 96 hour incubation; Potency, µM (highest dose often 28.7 µM), without a hit: at the highest dose activity change, negative = inhibition, usual class: inhibitors; P. falciparum luciferase reporter growth, 96 h; AID 504834, 2011; actives 6.9% (n = 320,000); note: % is set by controls: 0 for no effect and ±100 for the full control effect
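Infected RBCs, 2% Hct / 0.05% parasitemia final; luciferase-reporter P. falciparum; cpd 96 h, 37 C, 5% CO2; luciferase detection reagent; luminescence.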
Starred values were filed as active, the others as inactive; [ ] = another dose, or the depositor's remark. Hits are enriched below; roughly 12% of the tested compounds scored in any of these assays. Unless noted, calls come from the whole dose curve; as a rule, active = well fitted curve in the direction sought with a large enough effect; inconclusive = small, poorly fitted or top-dose-only effect, or another doubt; inactive = no such curve, though single readings can be large; an effect the other way counts as inactive or inconclusive. Potency is the fitted concentration of half-maximal effect.

Cc1nnc(C)n1/N=C/c1ccccc1 was read as NS1 function inh 5%, Pf growth 48h 39%, HCV inh -9%, SARS PLP yeast -2%, AMA1-RON2 inh -7% and Pf growth 96h 48%.
COC(=O)c1c(-c2c(Cl)cccc2Cl)noc1NC(=O)NN1CCCCC1 was read as NS1 function inh 4%, Pf growth 48h 0.33µM*, HCV inh -9%, SARS PLP yeast 0%, AMA1-RON2 inh 24% and Pf growth 96h 0.26µM*.
Screening CCOC(=O)C1C(=O)C(=O)N(C2CCCCC2)C1C(=O)OCC (centres undefined) returned HCV inh -9% and AMA1-RON2 inh -4%.
`CCN(CC(=O)Nc1ccccc1OC)Cc1csc(CC(=O)Nc2ccc(C)cc2)n1` gave HCV inh inconclusive, SARS PLP yeast -6% and AMA1-RON2 inh 36%.
CN(C)CCCNC(=S)N1CCn2c(nc3ccccc32)C1 was read as NS1 function inh 1%, Pf growth 48h -11%, HCV inh 6%, SARS PLP yeast -12%, AMA1-RON2 inh -1% and Pf growth 96h inconclusive.
`COc1cc(CN2CCCCCC2)cc(OC)c1OC` gave NS1 function inh -9%, Pf growth 48h 7%, HCV inh 11%, SARS PLP yeast 3%, AMA1-RON2 inh -7% and Pf growth 96h 35%.
COC(=O)c1ccc(N2C(=O)CC(N(C)Cc3ccccc3)C2=O)cc1 (centres undefined) was read as NS1 function inh -135%, Pf growth 48h 14%, HCV inh 2%, SARS PLP yeast -13%, AMA1-RON2 inh -4% and Pf growth 96h 0.29µM*.
O=C(Nc1ccc(S(=O)(=O)N2CCCC2)cc1)C1CC(=O)N(c2ccc(F)cc2)C1 (centres undefined) was read as NS1 function inh -18%, Pf growth 48h inconclusive, HCV inh -18%, SARS PLP yeast -1%, AMA1-RON2 inh -4% and Pf growth 96h 7%.
Screening O=C(CSc1nc(-c2ccco2)cc(C(F)(F)F)n1)Nc1ccc(C(=O)N2CCCCC2)cc1 returned NS1 function inh -87%, HCV inh 11µM*, SARS PLP yeast -7%, AMA1-RON2 inh 6% and Pf growth 96h inconclusive.
Screening COc1ccc(OC)c(NC(=O)CSc2ccc3nnc(-c4ccccn4)n3n2)c1 returned NS1 function inh 0%, Pf growth 48h inconclusive, HCV inh 2%, SARS PLP yeast -4%, AMA1-RON2 inh 29% and Pf growth 96h inconclusive.
Screening CN(C)C(=O)C12CCC(C)(c3nc4ccccc4nc31)C2(C)C (centres undefined) returned NS1 function inh -1%, Pf growth 48h -26%, HCV inh 5%, SARS PLP yeast 2%, AMA1-RON2 inh 7% and Pf growth 96h 2.6µM*.
`c1ccc(CN2CCC(Nc3nc(-c4cccs4)nc4ccccc34)CC2)cc1` gave Pf growth 48h 5.2µM*, HCV inh inconclusive, SARS PLP yeast -3%, AMA1-RON2 inh -23% and Pf growth 96h 5.2µM*.
Cc1ccc(C(c2cc(Br)ccc2O)N2CCSCC2)cc1 (centres undefined) was read as Pf growth 48h 9.3µM*, HCV inh 10%, SARS PLP yeast -26%, AMA1-RON2 inh -12% and Pf growth 96h 15µM*.
CC(C)c1ccc(NC(=O)CSc2nc3ccsc3c(=O)n2CCC(=O)O)cc1 was read as NS1 function inh 30%, Pf growth 48h 0%, HCV inh -6%, SARS PLP yeast -3%, AMA1-RON2 inh -9% and Pf growth 96h -20%.
`Cc1ccc2cc(/C=N/NC(=O)[C@H]3C[C@@H]3c3ccccc3)c(Cl)nc2c1` gave NS1 function inh 15%, Pf growth 48h 2.9µM*, HCV inh 12%, SARS PLP yeast -12%, AMA1-RON2 inh 17% and Pf growth 96h 2.1µM*.
`CCOC(=O)CSc1nc2ccccc2c(=O)n1NC(=O)c1ccccc1` gave NS1 function inh -11%, Pf growth 48h 347%, HCV inh 10%, SARS PLP yeast 2%, AMA1-RON2 inh 28% and Pf growth 96h 7.4µM*.
Screening O=C(CSc1nnc2c(n1)[nH]c1ccccc12)Nc1cccc(S(=O)(=O)N2CCOCC2)c1 returned NS1 function inh inconclusive, Pf growth 48h inconclusive, HCV inh inconclusive, SARS PLP yeast -1%, AMA1-RON2 inh 1% and Pf growth 96h 15µM*.
N=c1c2c3c(sc2ncn1N)CCC3 was read as NS1 function inh 3%, Pf growth 48h 43%, HCV inh 1%, SARS PLP yeast 1%, AMA1-RON2 inh 72% and Pf growth 96h 15%.
COC(=O)[C@]1(C)N[C@H](CN(C)C(=O)Nc2ccc(Cl)cc2)[C@@H]2C(=O)N(Cc3ccccc3)C(=O)[C@@H]21 was read as HCV inh 17%, SARS PLP yeast -2% and AMA1-RON2 inh -6%.
For O=C(COC(=O)c1ccc(Cl)nc1)Nc1ccc(S(=O)(=O)N2CCCC2)cc1 the results were NS1 function inh -8%, Pf growth 48h -20%, HCV inh 16%, SARS PLP yeast -35%, AMA1-RON2 inh -4% and Pf growth 96h inconclusive.
CN(C)c1ccc(N=Nc2ccc(S(N)(=O)=O)cc2)cc1 was read as NS1 function inh inconclusive, Pf growth 48h 51%, HCV inh 22%, SARS PLP yeast 2%, AMA1-RON2 inh -17% and Pf growth 96h -25%.
`CC(C)(C)NC(=O)CN(C(=O)CN1C(=O)C(=O)c2ccccc21)C(C)(C)C` gave Pf growth 48h 15%, HCV inh 15%, SARS PLP yeast -6%, AMA1-RON2 inh 5% and Pf growth 96h 13µM*.
`COc1ccc(C2CC(=O)Oc3c(C(CCN4CCN(c5ccccc5)CC4)c4ccc(N(C)C)cc4)c(OC)cc(OC)c32)cc1` (centres undefined) gave NS1 function inh 1%, Pf growth 48h 9.3µM*, HCV inh -7%[8.37 µM], SARS PLP yeast 7%, AMA1-RON2 inh 11µM* and Pf growth 96h 10µM*.
`CCCC(=O)Nc1ccc(C(=O)Nc2ccc([N+](=O)[O-])cc2OC)cc1` gave NS1 function inh 3%, Pf growth 48h inconclusive, HCV inh inconclusive, SARS PLP yeast 0%, AMA1-RON2 inh 0% and Pf growth 96h 72%.
CC(C)(C)c1nc2ccccc2c2nnc(SCC(=O)Nc3nccs3)n12 was read as NS1 function inh inconclusive, Pf growth 48h 14%, HCV inh inconclusive, SARS PLP yeast 0%, AMA1-RON2 inh -3% and Pf growth 96h 36%.
